According to PubChem BioAssay (NCI):
Compounds without any hit were thinned out: in the full panel of roughly 83,000, 20% have a hit.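 How to read the values: 0–100, growth inhibition (40 = 60% inhibited); 0, no net growth; -100 to 0, cell death (-40 = 40% of starting cells died; -100 = all dead).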 Values without a mark were called inactive. Calls of active or inactive are those of the source. Rule for the calls: active = growth percent below 10; inactive = the rest.

Columns and labels:
Experiment in all cases: NCI-60 one-dose screen, 48 h (100 = growth as untreated, 0 = no growth, -100 = all killed)
Details in all cases: 10 µM unless noted
NCI-H23 lung = tested on: NCI-H23 lung
NCI-H322M lung = tested on: NCI-H322M lung
HOP-62 NSCLC = tested on: HOP-62 NSCLC
NCI-H460 lung = tested on: NCI-H460 lung
HOP-92 NSCLC = tested on: HOP-92 NSCLC
NCI-H522 lung = tested on: NCI-H522 lung
A549/ATCC NSCLC = tested on: A549/ATCC NSCLC
786-0 renal = tested on: 786-0 renal
COLO 205 colon = tested on: COLO 205 colon
DU-145 prostate = tested on: DU-145 prostate
K-562 leukemia = tested on: K-562 leukemia
MALME-3M melanoma = tested on: MALME-3M melanoma
MDA-MB-231 breast = tested on: MDA-MB-231 breast
RXF 393 renal = tested on: RXF 393 renal
SF-268 CNS = tested on: SF-268 CNS
SF-295 CNS = tested on: SF-295 CNS
SF-539 CNS = tested on: SF-539 CNS
UACC-257 melanoma = tested on: UACC-257 melanoma
M14 melanoma = tested on: M14 melanoma
HCT-15 colon = tested on: HCT-15 colon

| Compound | growth (NCI-H23 lung) | growth (NCI-H322M lung) | growth (HOP-62 NSCLC) | growth (NCI-H460 lung) | growth (HOP-92 NSCLC) | growth (NCI-H522 lung) | growth (A549/ATCC NSCLC) | growth (786-0 renal) | growth (COLO 205 colon) | growth (DU-145 prostate) | growth (K-562 leukemia) | growth (MALME-3M melanoma) | growth (MDA-MB-231 breast) | growth (RXF 393 renal) | growth (SF-268 CNS) | growth (SF-295 CNS) | growth (SF-539 CNS) | growth (UACC-257 melanoma) | growth (M14 melanoma) | growth (HCT-15 colon) |
| --- | --- | --- | --- | --- | --- | --- | --- | --- | --- | --- | --- | --- | --- | --- | --- | --- | --- | --- | --- | --- |
| Nc1ccn(C2O[C@H](CO)[C@@H](O)[C@H]2O)c(=O)n1 (some centres undefined) | 71.8% | 114% | 65% | 59.8% | 73.2% | 71.2% | 46.6% | 95.2% | 110% | 94.4% | 74.3% | 109% | 82.8% | 50.1% | 86.2% | 58.5% | 73.1% | 90.1% | 107% |  |
| O=c1cc(NC2CCN(CCCc3ccccc3)CC2)c2cc(Cl)ccc2o1 | -1.92% (active) | 0.794% (active) | 0.321% (active) | -6.31% (active) | -26.1% (active) | -31.2% (active) | 0.692% (active) | 18.1% | -98.4% (active) | 15.5% | 5.97% (active) | -30.4% (active) | -62.2% (active) | -25.3% (active) | 17.2% | -44.1% (active) | 19.4% | -31.5% (active) | 4.04% (active) | 14.1% |
| CCOC(=O)C1(Cc2ccccc2)CCN(Cc2cccc(OC)c2O)CC1 | 18.3% | 20.3% | 12.9% | -13% (active) | 30.6% | 17.1% | 2.47% (active) | 6.33% (active) | 10.2% | 10.8% | 8.73% (active) | 12% | 22.1% | -13.9% (active) | 5.65% (active) | -22.2% (active) | 5.93% (active) | -4.96% (active) | 2.78% (active) | 24% |
| COC(=O)c1ccc(NC(=O)CSc2nc3ccccc3c(=O)n2-c2ccccc2)cc1 | 95.4% | 103% | 106% | 99.2% | 79.7% | 80.6% | 88.8% | 100% | 120% | 108% | 95.1% | 109% | 95.7% | 111% | 92% | 102% | 100% | 90.4% | 105% | 105% |
| Oc1ccc(-c2nc(-c3ccc4oc5ccc(-c6[nH]c(-c7ccc(O)cc7)nc6-c6ccccc6)cc5c4c3)c(-c3ccccc3)[nH]2)cc1 | 43.9% | 78.6% | 73.3% | 59.1% | 25.7% | 59.4% | 65.8% | 86.4% | 53.8% | 89% | 22.7% | 43.1% | 59.5% | 84.9% | 63.5% | 15.6% | 79.4% | 34.5% | 65.5% | 78.8% |
| CC[C@]1(O)C[C@@H]2CN(CCc3c([nH]c4ccccc34)[C@@](C(=O)OC)(c3cc4c(cc3OC)N(C)[C@H]3[C@@](O)(C(=O)OC)[C@H](OC(C)=O)[C@]5(CC)C=CCN6CC[C@]43[C@@H]65)C2)C1 | 26.8% | 39.9% | 35% | 4.41% (active) | -9.28% (active) | 4.5% (active) | 17.8% | 9.87% (active) | -10.8% (active) | -7.13% (active) | 15.3% | 40.9% | -15.3% (active) | 22.1% | 17.3% | 8.85% (active) | -2.89% (active) | 64.4% | 3.97% (active) | 14.6% |
| CCCCCCn1c(=N)n(CC(O)COc2cccc(C)c2)c2ccccc21 (centres undefined) | 11% | -42.8% (active) | -74.6% (active) | -68.1% (active) | -6.11% (active) | -74.5% (active) | -32.3% (active) | -86.5% (active) | -94.4% (active) | -22.4% (active) | -2.58% (active) | -90.9% (active) | -70.7% (active) | -95.1% (active) | -14.2% (active) | -85.7% (active) | -86.4% (active) | -87.8% (active) | -75.2% (active) | -18.8% (active) |
| COc1ccc(Nc2cc(C)nc(NCc3ccccc3)n2)cc1 | 56% | 61.9% | 38.5% | 11.9% | 21.6% | 19.9% | 7.95% (active) | 34.1% | 3.51% (active) | 45.4% | 5.22% (active) | 13.6% | -18.1% (active) | -16.2% (active) | 47.8% | -30.7% (active) | 47.5% | 46.8% | 8.52% (active) | 26.1% |
| CN(C)c1ccc(N=Cc2ccc(N3CCOCC3)cc2)cc1 | 68.5% | 106% | 87.3% | 92.3% | 100% | 42.4% | 73.7% | 101% | 3.73% (active) | 99.6% | 56.6% | 81.8% | 48.2% | 130% | 84.7% | 83.3% | 31.6% | 84.8% | 71.2% | 77.3% |
| COc1ccc(C2C3=C(COC3=O)N(CCO)c3cc4c(cc32)CCC4)cc1OC (centres undefined) | 29.8% | 35.3% | 31.6% | -15.1% (active) | 91.9% | -33.7% (active) | 19.5% | 26.7% | 14.9% | -28.1% (active) | 14.7% | 42.8% | 24.7% | -42.7% (active) | 49.1% | -2.08% (active) | -20.4% (active) | 43.6% | -18.4% (active) | 21.8% |
| Nc1nc(-c2cnccn2)nn1-c1nc2ccccc2s1 | 95.2% | 103% | 95.4% | 104% | 106% | 88.4% | 92.7% | 102% | 111% | 106% | 93.9% | 104% | 95.4% | 110% | 99.2% | 103% | 101% | 99.1% | 99.2% | 103% |
| Nc1nc(-c2ccccc2Br)nn1-c1nc2ccccc2s1 | 98% | 105% | 105% | 100% | 99.6% | 85.6% | 98.4% | 104% | 110% | 110% | 94.8% | 105% | 101% | 104% | 97.4% | 102% | 99.6% | 89% | 98.3% | 97.2% |
| Fc1ccc(Oc2ccc(Nc3ncnc4onc(-c5ccccc5)c34)cc2)cc1 | 104% | 87.9% | 105% | 102% | 88.8% | 90.5% | 90.1% | 97.3% | 122% | 95.2% | 113% | 93.2% | 70.7% | 115% | 83% | 99.7% | 90.1% | 88.3% | 104% | 103% |
| COC(=O)/C(CCC=C(C)C)=C1\[C@@H](OC(C)=O)C[C@@]2(C)[C@H]1C[C@@H](O)[C@H]1[C@@]3(C)CC[C@H](NCc4ccccc4)[C@@H](C)[C@@H]3CC[C@@]12C | 81.4% | 91.5% | 84% | 45.1% | 48.8% | 80% | 59% | 55.4% | 50% | 74.8% | 11% | 68% | 63.6% | 49.6% | 64.1% | 85.7% | 70% | 75.4% | 49.8% | 31% |
